For 6 molecules, activation results are on record in PubChem BioAssay (NCATS).

Records with an inconclusive call do not appear. Active and inactive are the calls of the source. The call rests on the fitted dose curve; in most records, active means well fitted activation curve with a large enough effect; inconclusive means small, poorly fitted or top-dose-only effect; inactive means no such curve, though single readings can be large or run the other way.

Chain of Cellular tumor antigen p53 (Homo sapiens) (P04637 whole entry, looked up): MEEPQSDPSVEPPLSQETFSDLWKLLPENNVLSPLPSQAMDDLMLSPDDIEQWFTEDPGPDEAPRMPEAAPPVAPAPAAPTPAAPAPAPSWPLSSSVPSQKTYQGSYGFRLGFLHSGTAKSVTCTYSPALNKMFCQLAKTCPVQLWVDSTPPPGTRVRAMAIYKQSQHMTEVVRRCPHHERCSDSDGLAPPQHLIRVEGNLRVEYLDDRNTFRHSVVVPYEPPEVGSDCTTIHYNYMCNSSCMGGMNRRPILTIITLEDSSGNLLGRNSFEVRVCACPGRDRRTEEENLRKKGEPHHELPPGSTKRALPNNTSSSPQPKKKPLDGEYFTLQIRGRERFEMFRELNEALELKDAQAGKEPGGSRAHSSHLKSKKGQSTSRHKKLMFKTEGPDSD

The experiment addresses Cellular tumor antigen p53 (Homo sapiens) (UniProt P04637). Briefly: Primary qHTS for small molecule compounds that upregulate eGFP-tagged delta133p53alpha (in N-terminal) cells. (AID 2060322).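 Further: series mostly up to about 56 µM; 0% = DMSO vehicle and 100% = reference activator; nearly all actives have a fitted effect of over 75% in size.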 As to conditions: NCI-H358 eGFP-delta133p53alpha fluorescence, 24 h; activation: stronger effect = higher value. In a few lines: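 NCI-H358 cells pre-induced 24 h with 10 ng/ml doxycycline to express N-terminal eGFP-delta133p53alpha, then dosed 24 h at 37C without doxycycline; fixed, Hoechst-stained, GFP intensity by laser scanning cytometry, normalized to DMSO (0%) and 57.5 uM 5-azacytidine (100%).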
A general note: qHTS replaces the single test concentration by a dilution series.
As to `CC(C)(C)C(=O)NCCCC(=O)O`, the activation is -17.6% (inactive).

Consider `C[C@]12CC[C@H]3[C@@H](CCC4=CC(=O)CC[C@@]43C)[C@@H]1CC[C@@H]2C(=O)CO`, for which the activation was -5.86% (inactive).

For `CC(=O)CC(c1ccc([N+](=O)[O-])cc1)c1c(O)c2ccccc2oc1=O` (stereo unspecified), the activation was -10% (inactive).

On to `C[C@@H]1C[C@H]2[C@@H]3CCC4=CC(=O)C=C[C@]4(C)[C@@]3(F)[C@@H](O)C[C@]2(C)[C@H]1C(=O)CO`, for which the activation was 0.837% (inactive).

Consider `O=C(c1cc(O)c(O)c(O)c1)c1ccc(O)c(O)c1O`, for which the activation was 23.2% (inactive).

Regarding `O=C1c2ccccc2S(=O)(=O)N1CCCCN1CCN(c2ncccn2)CC1`, the activation was 13.4% (inactive).
